Experiment [1] in a line: NCI Yeast Anticancer Drug Screen. Data for the rad50 strain (AID 155).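 Also: 0% = growth of vehicle-only cultures of the same strain.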 Conditions: S. cerevisiae rad50 strain growth inhibition; at 50.0 µM; stronger effect = higher value. An outline of the steps:
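A DNA repair-deficient yeast mutant serves as the test organism; compound-induced growth inhibition is calculated against vehicle-treated cells.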

Experiment [2] in a line: NCI Yeast Anticancer Drug Screen. Data for the mec2-1 strain (AID 157). Conditions: S. cerevisiae mec2-1 strain, at 50.0 µM, stronger effect = higher value. An outline of the steps:
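Compounds were applied to mec2-1 yeast cells. Their growth was then compared with that of vehicle-treated cultures to give growth inhibition.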

The nature of experiment [3]: NCI Yeast Anticancer Drug Screen. Data for the sgs1 mgt1 strain (AID 161).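 Also: 0% = growth of cultures given vehicle only.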 Conditions: S. cerevisiae sgs1 mgt1 strain, at 50.0 µM, stronger effect = higher value. Put shortly:
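Growth of a repair-deficient yeast mutant was monitored after compound treatment and expressed as inhibition relative to vehicle-treated cultures.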

Experiment [4] can be described thus: NCI Yeast Anticancer Drug Screen. Data for the cln2 rad14 strain (AID 165).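 Also: 0% = growth equal to vehicle treated cultures.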 Conditions: S. cerevisiae cln2 rad14 strain, at 50.0 µM, stronger effect = higher value. An outline of the steps: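 Strain: cln2 rad14 yeast, altered in cell cycle control and DNA damage repair. Read-out: growth inhibition vs vehicle.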
Experiment [5] is described as follows: NCI Yeast Anticancer Drug Screen. Data for the bub3 strain (AID 167). Conditions: S. cerevisiae bub3 mutant strain, at 50.0 µM, stronger effect = higher value. Put shortly: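 Inhibition values come from growth of compound-treated mutant yeast normalised to vehicle-treated controls.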
The nature of experiment [6]: NCI Yeast Anticancer Drug Screen. Data for the mlh1 rad18 strain (AID 175). Conditions: S. cerevisiae mlh1 rad18 strain growth inhibition; at 50.0 µM; stronger effect = higher value. Put shortly: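 A repair-deficient yeast strain is exposed to test compound, and growth is scored relative to vehicle-treated controls.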

Compounds without any hit were thinned out: in the full panel of roughly 79,000, 15% have a hit. A number with no mark means an inactive call. The source made the active and inactive calls. Rule as the data show it: active = growth inhibition above about 70%; inactive = the rest.

Regarding `COc1ccc(/C=C2/SC(=S)NC2=O)cc1S(=O)(=O)O`, the growth inhibition in experiment [1] was 2.25%; in experiment [2], -6.15%; in experiment [3], 8.65%; in experiment [4] it was -10.8%; in experiment [5], 9.95%; in experiment [6], -1.15%.
For the compound `[Cl][Pt+2][Cl].[NH-]CC(O)c1ccc2oc3ccccc3c2c1.[NH-]CC(O)c1ccc2oc3ccccc3c2c1` (stereo not given), the growth inhibition in experiment [1] was -23.3%; in experiment [2], -11.2%; in experiment [3], -30.6%; in experiment [4], -21.1%; in experiment [5], 7.35%; in experiment [6], 17.6%.
Turning to `c1ccc(-c2ccc(-c3c(-c4ccccc4)ccc(-c4ccccc4)c3-c3ccccc3)cc2)cc1`, the growth inhibition in experiment [1] was 20.8%; in experiment [2], -0.7%; in experiment [3], -10.1%; in experiment [4], 20.9%; in experiment [5] it was -2.85%; in experiment [6], -1.4%.
With `OC1=CC(=S)NC2CCCCC12` (stereo not given), the growth inhibition was 32.2% in experiment [1]; 18.2% in experiment [2]; 45% in experiment [3]; 35.9% in experiment [4]; 29.4% in experiment [5]; 49.8% in experiment [6].
Consider `Cn1c(Cl)cn2c3nc4ccccc4nc3c(=O)c(C#N)c12`, for which the growth inhibition in experiment [1] was 6.1%; in experiment [2], -29.2%; in experiment [3], -52.1%; in experiment [4] it was 1.3%; in experiment [5], -18.1%; in experiment [6] it was -4%.
For `O=C1C2CCCCC2C(=O)N1O` (stereo not given), the growth inhibition is 60.1% in experiment [1]; -1.5% in experiment [2]; 18.8% in experiment [3]; 16.6% in experiment [4]; 1.45% in experiment [5]; 9.25% in experiment [6].
As to `CCCCC(CC)COC(=O)C(C)CCC` (stereo not given), the growth inhibition was 4.65% in experiment [1]; -1.1% in experiment [2]; -2.4% in experiment [3]; -27.7% in experiment [4]; 17.9% in experiment [5]; 5% in experiment [6].
With `C=CC1CNCCC1CCC(=O)c1ccnc2ccc(OC)cc12` (stereo not given), the growth inhibition in experiment [1] was 7.75%; in experiment [2], -9.6%; in experiment [3], -1.2%; in experiment [4] it was 5.85%; in experiment [5] it was 1.15%; in experiment [6], 4.4%.
On to `CN(C)C(=O)/N=C1\SC(=Nc2ccccc2)C(=Nc2ccccc2)N1c1ccc([N+](=O)[O-])cc1`, for which the growth inhibition was -1.65% in experiment [1]; 5.5% in experiment [2]; -1.7% in experiment [3]; 27.2% in experiment [4]; 16.4% in experiment [5]; -12.3% in experiment [6].
Take `Cc1[nH]c2ccccc2c1C(Cc1ccccc1NC(=O)CCC(=O)O)c1c[nH]c2ccccc12` (stereo not given): the growth inhibition is 9% in experiment [1]; -5.05% in experiment [2]; -4.5% in experiment [3]; -1.5% in experiment [4]; -0.9% in experiment [5]; 1.05% in experiment [6].
In the case of `COc1ccc2nc(NC(=O)C(=O)C(C#N)c3ccc(CC#N)cc3)sc2c1` (stereo not given), the growth inhibition in experiment [1] was -4.3%; in experiment [2], 11.4%; in experiment [3] it was 4.5%; in experiment [4] it was -4.85%; in experiment [5], 0.15%; in experiment [6], -5.75%.
On to `CN(C)c1ccc(/C=C2\CCOC2=O)cc1`, for which the growth inhibition was 38.1% in experiment [1]; 11.8% in experiment [2]; 14.3% in experiment [3]; 4.6% in experiment [4]; 2.95% in experiment [5]; 8.6% in experiment [6].
`COC(=O)c1cnccn1`: the growth inhibition is -3.3% in experiment [1]; -1.35% in experiment [2]; -3.85% in experiment [3]; -27.4% in experiment [4]; 0.75% in experiment [5]; -6.3% in experiment [6].
In the case of `CCOC(=O)C(=O)C1CCCC1=O` (stereo not given), the growth inhibition in experiment [1] is -6.9%; in experiment [2], -6.65%; in experiment [3] it was 2.25%; in experiment [4], -0.7%; in experiment [5], 1.7%; in experiment [6], -0.6%.
Regarding `CC(=O)n1nnc(CC#N)c1-c1ccccc1`, the growth inhibition was 20.4% in experiment [1]; 7.5% in experiment [2]; 2.65% in experiment [3]; 5.1% in experiment [4]; -23.2% in experiment [5]; -15.3% in experiment [6].
As to `O=C(O)C1CCCC2C(O)CCC(O)C12` (stereo not given), the growth inhibition is -10.4% in experiment [1]; -15.4% in experiment [2]; -1.85% in experiment [3]; -12.9% in experiment [4]; -7.2% in experiment [5]; -34.1% in experiment [6].
`CC=C=C(C)CN`: the growth inhibition in experiment [1] was -6.4%; in experiment [2], -3.8%; in experiment [3] it was -9.6%; in experiment [4], -7.95%; in experiment [5], -6.25%; in experiment [6] it was -8.45%.
Regarding `CC(C)CCCC(C)C1CCC2C3C(O)CC4CCCCC4(C)C3CCC12C` (stereo not given), the growth inhibition in experiment [1] was 96.7% (active); in experiment [2] it was 97.8% (active); in experiment [3], 98% (active); in experiment [4], 95.2% (active); in experiment [5] it was 95.7% (active); in experiment [6], 97.9% (active).
`C/C(=N\NS(=O)(=O)c1ccc(C)cc1)c1c(C)noc1C`: the growth inhibition is -13.4% in experiment [1]; 7.55% in experiment [2]; 13.3% in experiment [3]; 3.85% in experiment [4]; 6.3% in experiment [5]; 13.3% in experiment [6].
For the compound `NNC(=O)c1nnc(N)o1`, the growth inhibition in experiment [1] was -11.6%; in experiment [2] it was -12.1%; in experiment [3] it was 7.25%; in experiment [4] it was -9.45%; in experiment [5] it was -11.7%; in experiment [6], 6.45%.

(Values after PubChem BioAssay (NCI).)
